This note sets out measurements from PubChem BioAssay AID727 (The Scripps Research Institute Molecular Screening Center, 2007).

Each structure is given as a SMILES string. In all, about 97,000 compounds went through this assay and about 810 (0.84%) were called active. The sample holds actives, similar compounds and a random draw of the others, so the mix is not that of the screen. A number with no mark means an inactive call. Cut-off read from the data, not from the text of the source: active = inhibition above about 19%; inactive = the rest.

The target in this assay is Focal adhesion kinase 1 (Homo sapiens) (UniProt Q05397). Nature of the assay: FAK kinase inhibitors, primary screen, biochemical (AID 727).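 Note: 0% = DMSO and 100% = reference compound high control.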 To be noted: biochemical FAK kinase activity assay; active compounds read high;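 tested at 7 µM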.
Sequence of Focal adhesion kinase 1 (Homo sapiens) (Q05397 whole entry, looked up): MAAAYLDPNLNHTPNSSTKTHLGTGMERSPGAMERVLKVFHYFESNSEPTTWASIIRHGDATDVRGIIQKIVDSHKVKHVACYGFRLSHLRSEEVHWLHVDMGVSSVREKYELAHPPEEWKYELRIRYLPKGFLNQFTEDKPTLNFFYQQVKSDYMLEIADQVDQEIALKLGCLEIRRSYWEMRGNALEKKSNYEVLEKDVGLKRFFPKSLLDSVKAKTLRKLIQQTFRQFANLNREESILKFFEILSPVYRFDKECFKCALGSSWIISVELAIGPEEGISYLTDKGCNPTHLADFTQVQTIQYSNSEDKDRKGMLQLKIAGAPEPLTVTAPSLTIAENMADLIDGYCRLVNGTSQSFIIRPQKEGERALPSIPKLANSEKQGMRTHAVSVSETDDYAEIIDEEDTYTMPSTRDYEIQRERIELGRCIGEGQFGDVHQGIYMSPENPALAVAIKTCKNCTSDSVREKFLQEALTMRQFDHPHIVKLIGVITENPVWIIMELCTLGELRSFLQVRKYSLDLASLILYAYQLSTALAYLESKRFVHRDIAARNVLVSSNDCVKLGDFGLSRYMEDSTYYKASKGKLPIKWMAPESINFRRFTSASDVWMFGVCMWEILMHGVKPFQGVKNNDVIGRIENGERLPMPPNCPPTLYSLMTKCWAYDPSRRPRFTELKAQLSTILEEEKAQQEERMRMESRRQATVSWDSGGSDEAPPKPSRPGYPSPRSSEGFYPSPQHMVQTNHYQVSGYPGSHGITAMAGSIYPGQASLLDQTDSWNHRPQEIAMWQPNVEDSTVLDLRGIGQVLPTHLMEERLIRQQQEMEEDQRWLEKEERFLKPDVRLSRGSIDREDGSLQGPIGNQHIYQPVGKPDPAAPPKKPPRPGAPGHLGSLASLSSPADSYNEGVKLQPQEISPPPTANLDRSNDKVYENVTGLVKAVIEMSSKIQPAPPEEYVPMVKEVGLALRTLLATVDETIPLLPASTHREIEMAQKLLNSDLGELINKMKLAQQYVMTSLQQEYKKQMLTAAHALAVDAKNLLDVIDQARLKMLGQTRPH
Take `CN(CC(=O)Nc1cccc2c1CCCC2)S(=O)(=O)c1ccc(Cl)cc1`: the inhibition (usually the relative decrease from the control value, in per cent) is 2.06%.
As for `CN(C)/C=C(\C#N)C(=O)c1cccnc1Oc1ccc(F)cc1F`, the inhibition was -5.85%.
On to `CCN1CCN(C(=O)C2(NC(=O)Nc3cccc(F)c3)CCCCC2)CC1`, for which the inhibition was -0.58%.
`O=[N+]([O-])c1ccc(Oc2ccc(F)cc2Br)c2ccncc12`: the inhibition is 19.1% (active).
The figure for `Cc1ccc(-n2nc3ccc(NC(=O)/C=C/c4ccco4)cc3n2)cc1C` is 19.2% (active); for `O=C(Cn1cc(/C=N/NC(=O)c2cccc(C(F)(F)F)c2)c2ccccc21)Nc1ccc(F)cc1` it is -6.09%.
`COCCOC(=O)c1sc(=S)n(CCOC)c1N`: the inhibition was 0.4%.
For `CCn1c(SCC(=O)Nc2nc(C)cs2)nnc1C(C)NC(=O)c1ccccc1` (stereo unspecified), the inhibition is -0.18%.
The figure for `COc1ccc(S(=O)(=O)N/N=C\c2ccc(OC)c(COc3ccc(C)cc3[N+](=O)[O-])c2)cc1` is 2.51%.
Under `CCN(c1ccccc1)S(=O)(=O)c1ccc(NC(=O)C(C)(C)C)cc1` stands -0.76%; under `Cc1nnc2sc(-c3ccco3)nn12`, 0.33%.
The figure for `O=[N+]([O-])c1ccc(C=Nc2ccc(Cl)cc2Cl)s1` is 20.7% (active).
`Cc1cccc(COc2ccccc2/C=N/Nc2ccc([N+](=O)[O-])cc2)c1`: the inhibition was 14.6%.
`CCN(CC)Cc1cc(C(C)=O)ccc1O`: the inhibition is -1.48%.
The figure for `COc1ccccc1OCCNc1cc(N2CCOCC2)ccc1[N+](=O)[O-]` is 0.07%; for `COc1ccc(C2C(C#N)=C(/N=C/N3CCOCC3)OC3=C2C(=O)CC(C)(C)C3)cc1OC` (stereo unspecified) it is 0.22%; for `O=C(CSc1nc2[nH]ncc2c(=O)n1-c1ccccc1)N1CCCc2ccccc21` it is 0.8%.
Turning to `CCCCOc1ccc(N(CC(=O)NCC2CCCO2)C(=O)CCC(=O)Nc2cc(C)ccn2)cc1` (stereo unspecified), the inhibition is -1.73%.
Under `CCC(=O)Nc1ccc2c(c1)nc(CCN1CCN(C)CC1)n2C` stands -1.8%; under `COC(=O)c1c(NC(=O)c2cccs2)sc2c1CCCC2`, -3.96%.
As for `CCOc1ccc(C(O)Cn2c(=N)n(CCN3CCCCC3)c3ccccc32)cc1` (stereo unspecified), the inhibition was 0.54%.
Regarding `CCOc1cc2[nH]c(=S)n(Cc3ccc(C(=O)NCCOC)cc3)c(=O)c2cc1OCC`, the inhibition was 1.95%.
Consider `CCn1nnnc1SCC(=O)c1ccc(C)cc1C`, for which the inhibition was 21.8% (active).
In the case of `COc1ccc(OCCCC(=O)Oc2ccc(OC)cc2)cc1`, the inhibition was 0.13%.
Under `CCCSc1nsc(N)n1` stands -4.41%; under `COc1ccc(C2(CNC(=O)C(c3ccccc3)c3ccccc3)CCOCC2)cc1OC`, 1.78%; under `COc1ccc(C)cc1N(C)C(=O)c1coc(=O)c2ccccc12`, 1.58%.
In the case of `FC(F)(F)c1nnc2sc(-c3ccco3)nn12`, the inhibition is -8.22%.
The figure for `CCOc1ccc(NC(=O)CC2NCCNC2=O)cc1` (stereo unspecified) is 0.06%; for `Fc1ccc(-c2ccc(-c3nn4c(-c5ccco5)nnc4s3)o2)cc1` it is 19.2% (active); for `Cc1ccc(NC(=S)NC(=O)c2ccc(-c3ccccc3)cc2)c(C)c1` it is 1.93%.
Under `Cn1c(CCN2CCCCCC2)nc2cc(NC(=O)Nc3ccccc3)ccc21` stands 22.2% (active).
The figure for `CCOC(=O)c1cc(C#N)c(N2CCCCC2)nc1-c1ccccc1` is 4.29%.
Take `Cn1cccc1C(=O)Nc1nccs1`: the inhibition is 25.5% (active).
Take `O=C1CCN(C(=O)Nc2ccccc2)N1`: the inhibition was -0.01%.
On to `OC(C#CCN1CCOCC1)(c1ccccc1)C1CCCCC1` (stereo unspecified), for which the inhibition was 0.89%.
The figure for `COc1ccc(CN(Cc2ccco2)S(=O)(=O)c2ccc(S(=O)(=O)N3CCCC3)cc2)cc1` is -0.01%; for `CC(C)CC[n+]1ccn(C2=C([O-])c3ccccc3C(=O)/C2=N\S(=O)(=O)c2ccccc2)c1` it is 0.45%.
In the case of `O=c1c2c(nc3nc[nH]n13)CCC2`, the inhibition was -0.92%.
The figure for `CC1(C)C2CCC13CS(=O)(=O)NC3C2` (stereo unspecified) is -2.12%.
With `COc1cccc(/C=N/NC(=O)C(=O)N2CCCC2)c1`, the inhibition was -2.37%.
Under `N=c1c2c3c(sc2nc2n1CCCCC2)CCCC3` stands 0.27%.
The figure for `CC(C)CC(N=C1NC(C)(C)Cc2ccccc21)C(=O)O` (stereo unspecified) is -1%; for `Cc1ccc(CN(N=Nc2nonc2N)c2nonc2N)c(C)c1` it is -1.18%; for `COc1ccc(NC(=O)ON=C2c3ccccc3-c3ccccc32)cc1` it is 35% (active).
Under `CNC(=O)CSc1nnnn1-c1ccc(C)cc1C` stands 2.36%; under `OC(CN=c1sc2ccccc2n1CC(O)COc1ccccc1)COc1ccccc1` (stereo unspecified), 0.61%; under `O=C(Nc1ccc(Cl)cc1)OCc1cc(-c2ccccc2)on1`, -6.39%.
As to `CCCc1ccc(OCc2ccc(C(=O)N/N=C/c3cccc([N+](=O)[O-])c3)o2)c(OC)c1`, the inhibition is 1.02%.
The figure for `Cc1ccc(C(=O)OC2=CC(=O)CC(C)(C)C2)cc1` is 1.07%; for `CCOC(=O)c1c(NC(=O)CSc2nnc(CNc3ccc(C)cc3C)o2)sc(C)c1C` it is 0.35%; for `CCc1nnc(NC(=O)c2nc3nccc(C)n3n2)s1` it is -3.17%.
On to `COc1cccc(C(=O)NNC(=O)c2ccccc2Br)c1`, for which the inhibition was -3.7%.
Consider `CCN(CC)S(=O)(=O)c1cccc(C(=O)Nc2ccccc2)c1`, for which the inhibition was 7.09%.
The figure for `Cc1nonc1NC(=O)c1ccccc1Br` is -1.88%; for `CSc1ccccc1C(=O)Nc1cccc(C(C)=O)c1` it is 2.46%.
On to `CC(c1ccccn1)N(CCN(C)C)C(=S)Nc1ccccc1F` (stereo unspecified), for which the inhibition is -1.18%.
Take `CN(C)/C(CN1CCCCC1)=C1\N=C(c2ccccc2)OC1=O`: the inhibition is -3.3%.
The figure for `Cc1nn(C)c(Oc2ccccc2)c1CCNS(=O)(=O)c1ccc(F)cc1` is 0.76%; for `Cc1cccc(N(C(=O)Cc2cccs2)C(C(=O)NC2CCCC2)c2ccsc2)c1` (stereo unspecified) it is 2.56%; for `Cc1nn(Cc2ccc(C(=O)N3N=C(C(F)F)CC3(O)C(F)F)cc2)c(C)c1[N+](=O)[O-]` (stereo unspecified) it is -1.38%.
For `Cc1ccc(C(=O)N/C(=C/c2ccco2)C(=O)NCCc2c[nH]c3ccccc23)cc1C`, the inhibition was 4.25%.
The figure for `CC(C)N1C(=S)SC(C)(C)C1n1oc(=O)n(-c2ccc(Cl)c(Cl)c2)c1=O` (stereo unspecified) is 1%; for `Cc1ccc(/C=N\n2c(-c3ccccc3)n[nH]c2=S)s1` it is 0.69%.
The figure for `O=C(Nc1ccccc1)c1cccnc1Nc1ccccc1` is 1.76%; for `CCCCC(C(=O)OCC(=O)c1ccc(OC)cc1)N1C(=O)c2ccccc2C1=O` (stereo unspecified) it is 0.79%; for `COc1cc(N=Cc2c(O)[nH]c3ccccc23)cc(OC)c1OC` it is 73.4% (active).
Regarding `CC(=O)c1cccc(NC(=O)N2CCCC2C(=O)NCCc2ccccc2)c1` (stereo unspecified), the inhibition is -0.1%.
For the molecule `Cc1[nH]c2ccccc2c1C(=O)COC(=O)C(C)C`, the inhibition was -1.84%.
With `CCc1nnc(NC(=O)c2cccs2)s1`, the inhibition was -4.62%.
As to `CCn1c(SC)nc(O)c(C(c2ccc(OC)c(O)c2)c2c(O)nc(SC)n(CC)c2=O)c1=O`, the inhibition is -2.86%.
Regarding `Cc1cccn2c(=O)c3cc(C#N)c(=O)n(CCCN4CCOCC4)c3nc12`, the inhibition is 2.6%.
Under `Cc1nc(N2CCOCC2)nc2c1CCCC2` stands -0.58%; under `COc1ccc(-c2oc3ncn(Cc4ccco4)c(=N)c3c2-c2ccc(OC)cc2)cc1`, 3.43%; under `COc1ccc(C2Nc3ccccc3C(=O)N2Cc2ccccc2)cc1Cn1nnc2ccccc21` (stereo unspecified), 1.35%.
Turning to `C=CCn1c(SCc2c(C(=O)OC)sc(N)c2C(=O)OC)nnc1-c1ccc(Cl)cc1`, the inhibition is 1.31%.
The figure for `O=c1c2ccccc2nc2n1C(CSCc1ccccc1)CS2` (stereo unspecified) is 7.02%; for `CCOC(=O)c1sc2nc(SC)nc(-c3ccccc3)c2c1N` it is 2.16%; for `CN(C)CCNC(=O)Nc1cccc(Cl)c1Cl` it is -0.62%.
Turning to `Cc1nc2ccccc2c(-c2ccccc2)c1C(=O)c1ccccc1`, the inhibition is 0.7%.
For `c1ccc(CSc2nnc(-c3ccco3)n2Cc2ccccc2)cc1`, the inhibition is -5.27%.
The figure for `Cc1cc(C)c2c3c(sc2n1)C(c1ccccc1)C(C#N)=C(N)O3` (stereo unspecified) is 1.94%.
Turning to `O=C(Cc1ncc(C(F)(F)F)cc1Cl)Nc1cccc(Br)c1`, the inhibition is -7.54%.
Regarding `CCOC(=O)c1c(NC(=O)CSc2nnc(C)c(=O)[nH]2)sc2c1CCC2`, the inhibition is -5.37%.
As for `Cc1ccc(S(=O)(=O)N(CC(=O)N/N=C/c2ccc(F)cc2)c2cccc3cccnc23)cc1`, the inhibition was 3.64%.
Under `COc1ncnc2sc3c(c12)CCCC3` stands 3.78%; under `CCN1CCN(c2ccc([N+](=O)[O-])cc2C(=O)c2ccc(Cl)cc2)CC1`, -2.69%; under `CCCNC(=S)N1CCC(NC(=O)C23CC4CC(CC(C4)C2)C3)CC1`, 0%.
The figure for `CCc1ccccc1NC(=O)CSc1nnc([C@@H](NC(=O)OC(C)(C)C)C(C)C)o1` is -2.32%; for `Cc1cccc(NC(=O)c2cc(N3C(=O)CCC3=O)ccc2Cl)n1` it is -0.12%; for `CCCOc1ccc(NC(=O)C2CCCNC2=O)cc1` (stereo unspecified) it is 40.2% (active).
Regarding `Cc1cccc(NC(=O)Cn2cc(C(=O)c3ccco3)c3ccccc32)c1`, the inhibition is -4.82%.
Take `CNC(=O)c1csc(-c2ccccc2)n1`: the inhibition was -0.71%.
The figure for `Cn1c2ccccc2n2c(=O)c(=O)n(CC(=O)c3ccc(F)cc3)nc12` is -3.16%.
For `Cc1ccc(S(=O)(=O)/N=C(/Nc2ccccn2)c2ccc(Cl)cc2)cc1`, the inhibition is -9%.
Take `Cc1[nH]n(-c2ccc([N+](=O)[O-])cc2)c(=O)c1C=NCCN1CCN(C(=O)c2ccccc2F)CC1`: the inhibition is 6.47%.
